Laboratory results: PubChem BioAssay (NCI)
The panel holds about 79,000 compounds, 15% with a hit somewhere; the sample as a whole holds those more often. The source made the active and inactive calls. Cut-off read from the data, not from the text of the source: active = growth inhibition above about 70%; inactive = the rest.

Legend:
[1] = NCI Yeast Anticancer Drug Screen. Data for the wt1 strain (AID 149);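 note: 0% = growth of vehicle-treated wt1 cultures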; settings: S. cerevisiae wt1 strain (SPY 50644) growth inhibition, hits give high values
Outline: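 Using yeast strain wt1, compound-induced growth inhibition was determined against vehicle-treated cultures.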

[2] = NCI Yeast Anticancer Drug Screen. Data for the rad50EPP+ strain (AID 151);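 note: 0% = growth of vehicle-treated control cultures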; settings: S. cerevisiae rad50 mutant strain, hits give high values
Outline: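 Growth inhibition read against vehicle controls in rad50EPP+ yeast, a strain altered in DNA damage repair, after compound exposure.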

[3] = NCI Yeast Anticancer Drug Screen. Data for the mgt1 strain (AID 153); settings: S. cerevisiae mgt1 mutant growth inhibition, hits give high values
Outline: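 mgt1 yeast grown with test compound; read-out is growth inhibition versus vehicle-treated cultures.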

[4] = NCI Yeast Anticancer Drug Screen. Data for the rad50 strain (AID 155);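 note: 0% = growth of vehicle-only cultures of the same strain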; settings: S. cerevisiae rad50 strain growth inhibition, hits give high values
Outline: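 Relative growth inhibition (compound vs vehicle) was measured in yeast with a defined repair-gene alteration.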

[5] = NCI Yeast Anticancer Drug Screen. Data for the mec2-1 strain (AID 157); settings: S. cerevisiae mec2-1 strain, hits give high values
Outline: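 Yeast mec2-1 mutant treated with compound. Readout: growth inhibition vs vehicle controls.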

[6] = NCI Yeast Anticancer Drug Screen. Data for the rad14 strain (AID 159);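 note: 0% = growth of vehicle-treated control cultures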; settings: S. cerevisiae rad14 strain growth inhibition, hits give high values
Outline: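 Screen for anticancer potential: a yeast strain altered in DNA damage repair is grown with compound, and reduced growth is quantified against vehicle controls.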

[7] = NCI Yeast Anticancer Drug Screen. Data for the sgs1 mgt1 strain (AID 161);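 note: 0% = growth of cultures given vehicle only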; settings: S. cerevisiae sgs1 mgt1 strain, hits give high values
Outline: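 Test agents were incubated with a DNA-repair-mutant yeast strain. Growth was then read and compared against vehicle-treated controls.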

[8] = NCI Yeast Anticancer Drug Screen. Data for the CLN2oe strain (AID 163);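 note: 0% = growth of vehicle-only control cultures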; settings: S. cerevisiae CLN2oe strain, hits give high values
Outline: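 Read-out: yeast growth inhibition, expressed relative to vehicle-only controls. The strain bears an engineered cell-cycle alteration.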

[9] = NCI Yeast Anticancer Drug Screen. Data for the cln2 rad14 strain (AID 165);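 note: 0% = growth equal to vehicle treated cultures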; settings: S. cerevisiae cln2 rad14 strain, hits give high values
Outline: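 cln2 rad14 yeast strain; compound exposure; growth inhibition read vs vehicle controls.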

[10] = NCI Yeast Anticancer Drug Screen. Data for the bub3 strain (AID 167); settings: S. cerevisiae bub3 mutant strain, hits give high values
Outline: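 Screening used yeast with an engineered genetic alteration affecting cell cycle control. Compound-exposed cultures were compared with vehicle cultures, and reduced growth was taken as inhibition.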

[11] = NCI Yeast Anticancer Drug Screen. Data for the wt2 strain (AID 169);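 note: 0% = growth of vehicle-treated yeast cultures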; settings: S. cerevisiae wt2 strain growth inhibition, hits give high values
Outline: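 Read-out: growth inhibition versus vehicle-treated control cultures after compound exposure of the yeast strain.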

[12] = NCI Yeast Anticancer Drug Screen. Data for the mlh1 strain (AID 171);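 note: 0% = growth of vehicle-treated control cultures of the same strain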; settings: S. cerevisiae mlh1 strain growth inhibition, hits give high values
Outline: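 Read-out: growth inhibition versus vehicle controls. Strain: engineered yeast with a defined DNA repair or cell cycle defect, compound-treated.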

[13] = NCI Yeast Anticancer Drug Screen. Data for the sgs1 strain (AID 173);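 note: 0% = growth of vehicle-only control cultures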; settings: S. cerevisiae sgs1 mutant, hits give high values
Outline: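 Read-out: yeast growth inhibition relative to vehicle controls, following compound exposure of a strain with a defined DNA repair/cell cycle alteration.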

[14] = NCI Yeast Anticancer Drug Screen. Data for the mlh1 rad18 strain (AID 175); settings: S. cerevisiae mlh1 rad18 strain growth inhibition, hits give high values
Outline: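 Yeast w/ defined DNA-repair lesions; compound exposure; growth vs vehicle controls → % inhibition.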

[15] = NCI Yeast Anticancer Drug Screen. Data for the rad18 strain (AID 177); settings: S. cerevisiae rad18 mutant growth inhibition, hits give high values
Outline: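 Readout: growth inhibition vs vehicle controls. Cells: genetically altered yeast strain, DNA repair defect.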

[16] = at 5.0 µM (retest, dose inferred, filed as 0.5)
[17] = at 50.0 µM (retest, dose inferred, filed as 5.0)

Measured: growth inhibition

CCN1CCC(O)(c2ccc(Oc3ccc(C)cc3)cc2)C(C(=O)c2ccc(Oc3ccc(C)cc3)cc2)C1 (stereo not drawn)
inactive: [1]; at 1.2 µM -44% | [1]; at 3.7 µM -31% | [2]; at 1.2 µM -17% | [2]; at 3.7 µM 15% | [3]; at 1.2 µM -7% | [3]; at 3.7 µM 6% | [4]; at 1.2 µM -21% | [4]; at 3.7 µM -20% | [4]; [16] 18% | [5]; at 1.2 µM -9% | [5]; at 3.7 µM -1% | [5]; [16] 2% | [6]; at 1.2 µM -38% | [6]; at 3.7 µM -9% | [7]; [16] 16% | [7]; [17] -2% | [8]; at 1.2 µM 29% | [8]; at 3.7 µM 22% | [9]; [16] 18% | [9]; [17] 10% | [10]; at 1.2 µM 0% | [10]; at 3.7 µM 23% | [10]; [16] 14% | [10]; [17] 15% | [11]; at 1.2 µM -7% | [11]; at 3.7 µM -19% | [12]; at 1.2 µM -7% | [12]; at 3.7 µM -2% | [13]; at 1.2 µM -18% | [13]; at 3.7 µM -22% | [14]; [16] 21% | [15]; at 1.2 µM -20% | [15]; at 3.7 µM 5%
active: [1]; at 11.0 µM 97% | [1]; at 33.0 µM 96% | [1]; at 100.0 µM 94% | [2]; at 11.0 µM 96% | [2]; at 33.0 µM 94% | [2]; at 100.0 µM 93% | [3]; at 11.0 µM 98% | [3]; at 33.0 µM 96% | [3]; at 100.0 µM 95% | [4]; at 11.0 µM 97% | [4]; at 33.0 µM 95% | [4]; [17] 96% | [4]; at 50.0 µM 85.6% | [4]; at 100.0 µM 94% | [5]; at 11.0 µM 98% | [5]; at 33.0 µM 97% | [5]; [17] 97% | [5]; at 50.0 µM 92% | [5]; at 100.0 µM 94% | [6]; at 11.0 µM 96% | [6]; at 33.0 µM 95% | [6]; at 100.0 µM 92% | [7]; at 50.0 µM 88.8% | [8]; at 11.0 µM 98% | [8]; at 33.0 µM 96% | [8]; at 100.0 µM 91% | [9]; at 50.0 µM 88.2% | [10]; at 11.0 µM 97% | [10]; at 33.0 µM 96% | [10]; at 50.0 µM 89% | [10]; at 100.0 µM 95% | [11]; at 11.0 µM 97% | [11]; at 33.0 µM 96% | [11]; at 100.0 µM 86% | [12]; at 11.0 µM 98% | [12]; at 33.0 µM 97% | [12]; at 100.0 µM 95% | [13]; at 11.0 µM 97% | [13]; at 33.0 µM 96% | [13]; at 100.0 µM 93% | [14]; [17] 95% | [14]; at 50.0 µM 91% | [15]; at 11.0 µM 97% | [15]; at 33.0 µM 96% | [15]; at 100.0 µM 93%

CCCN=Cc1cc(Cc2ccc(O)c(C=NCCC)c2)ccc1O
inactive: [1]; at 1.2 µM 64% | [2]; at 1.2 µM 27% | [3]; at 1.2 µM 45% | [6]; at 1.2 µM 57% | [7]; [16] -15% | [7]; [17] -85% | [9]; [16] -41% | [9]; [17] -84% | [10]; at 1.2 µM 64% | [10]; [16] -49% | [10]; [17] -86% | [11]; at 1.2 µM 29%
active: [1]; at 3.7 µM 97% | [1]; at 11.0 µM 98% | [1]; at 33.0 µM 99% | [1]; at 100.0 µM 99% | [2]; at 3.7 µM 85% | [2]; at 11.0 µM 96% | [2]; at 33.0 µM 98% | [2]; at 100.0 µM 99% | [3]; at 3.7 µM 97% | [3]; at 11.0 µM 99% | [3]; at 33.0 µM 98% | [3]; at 100.0 µM 97% | [4]; at 1.2 µM 70% | [4]; at 3.7 µM 97% | [4]; [16] 93% | [4]; at 11.0 µM 99% | [4]; at 33.0 µM 99% | [4]; [17] 99% | [4]; at 50.0 µM 91% | [4]; at 100.0 µM 98% | [5]; at 1.2 µM 92% | [5]; at 3.7 µM 98% | [5]; [16] 99% | [5]; at 11.0 µM 99% | [5]; at 33.0 µM 98% | [5]; [17] 99% | [5]; at 50.0 µM 91.5% | [5]; at 100.0 µM 98% | [6]; at 3.7 µM 97% | [6]; at 11.0 µM 98% | [6]; at 33.0 µM 99% | [6]; at 100.0 µM 98% | [7]; at 50.0 µM 92.2% | [8]; at 1.2 µM 78% | [8]; at 3.7 µM 97% | [8]; at 11.0 µM 98% | [8]; at 33.0 µM 99% | [8]; at 100.0 µM 98% | [9]; at 50.0 µM 91.4% | [10]; at 3.7 µM 95% | [10]; at 11.0 µM 98% | [10]; at 33.0 µM 98% | [10]; at 50.0 µM 90.8% | [10]; at 100.0 µM 97% | [11]; at 3.7 µM 98% | [11]; at 11.0 µM 99% | [11]; at 33.0 µM 99% | [11]; at 100.0 µM 98%
